Measured values published in PubChem BioAssay AID1721 (National Center for Advancing Translational Sciences (NCATS), 2009).
The whole screen tested about 290,000 compounds, of which about 1,100 (0.38%) were called active. For the sample, actives were picked, then their nearest neighbours and some compounds at random. Unmarked numbers belong to inactive results. Calls follow the shape of the dose curve; as a rule, active = well fitted inhibition curve with a large enough effect; inconclusive = small, poorly fitted or top-dose-only effect, or another doubt; inactive = no such curve, though single readings can be large or run the other way.

target: Pyruvate kinase (Leishmania mexicana) (UniProt Q27686); experiment: qHTS Assay for Inhibitors of Leishmania Mexicana Pyruvate Kinase (LmPK); conditions: purified LmPK, Kinase-Glo ATP luminescence, 1 h; series mostly up to 57.5 µM; activity change, negative = inhibition: at the top concentration
Sequence (Q27686 whole entry, looked up): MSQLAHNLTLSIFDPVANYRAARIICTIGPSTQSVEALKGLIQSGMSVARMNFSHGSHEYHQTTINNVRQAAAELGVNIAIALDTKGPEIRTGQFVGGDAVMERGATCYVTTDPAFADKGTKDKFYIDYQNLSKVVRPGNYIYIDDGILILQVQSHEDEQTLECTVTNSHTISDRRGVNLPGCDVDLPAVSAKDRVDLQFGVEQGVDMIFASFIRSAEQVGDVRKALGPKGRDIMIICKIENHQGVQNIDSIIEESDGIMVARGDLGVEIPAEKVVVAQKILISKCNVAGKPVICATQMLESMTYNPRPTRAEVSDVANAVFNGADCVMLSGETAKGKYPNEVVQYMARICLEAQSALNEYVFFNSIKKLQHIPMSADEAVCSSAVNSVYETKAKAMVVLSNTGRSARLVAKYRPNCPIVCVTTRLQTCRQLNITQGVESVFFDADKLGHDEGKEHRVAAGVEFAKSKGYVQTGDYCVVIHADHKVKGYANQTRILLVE
Excerpt: NIH Chemical Genomics Center [NCGC] Malcolm Walkinshaw, Hugh Morgan, Linda Gilmore University of Edinburgh, UK MLPCN Grant: 1 R03 MH085697-01 NCGC Assay Overview: Pyruvate kinase (L. Mexicana) (LmPK) enzyme was supplied as a highly purified (>95% pure) sulphate-free preparation from University of Edinburgh, UK and assayed for its ability to generate ATP from ADP using phosphoenolpyruvate (PEP) as a substrate. ATP generation was detected in a coupled reaction by luciferase-mediated luminescence, an ATP-dependent process. […] The enzyme was assayed at an intermediate level of activity to screen for both inhibitors and activators.
NCGC Assay Protocol Summary: Three uL of enzyme mix (kept on ice) in assay buffer (50 mM Imidazole pH7.2, 50 mM KCl, 7 mM MgCl2, 0.01% Tween 20, 0.05% BSA) containing PEP (0.5 mM final concentration) and LmPK (0.1 nM final concentration) was dispensed into white solid bottom 1,536 well microtiter plates. 23 nL of compound were delivered by a pin tool and 1 uL of ADP mix in assay buffer (r.t; 0.1 mM final ADP concentration) was added. Plates were incubated at room temperature for 1 hour. Two uL of detection mix (Kinase-Glo, Promega; at 4 degree Celsius protected from light) was added and luminescence read by a ViewLux (Perkin Elmer) at 1 second exposure/plate. Data were normalized to the uninhibited and AC100 inhibition (no enzyme). To monitor activation, the first column contained a five-fold concentration of LmPK (0.5 nM).
% is scaled to controls: 0 for no effect and ±100 for the full control effect; potency is read from the fitted curve at half-maximal effect.

Point of comparison: `S=c1[nH]nc(-c2ccc(Cl)cc2)n1CC1CCCO1` (stereo not given), “activity change, negative = inhibition” value -19.2%. Against it:
- CCn1c(CNS(=O)(=O)c2ccc(Cl)cc2)n[nH]c1=S — higher, 4.89%
- CCn1c(-c2ccncc2)n[nH]c1=S — higher, 3.37%
- COc1cccc(CNC(=O)C2CCCN(S(=O)(=O)N3CC(C)CC(C)C3)C2)c1 (stereo not given) — higher, 2.71%
- c1ccc(Cc2ccc(OCCn3ccnc3)cc2)cc1 — higher, -2.41%
- CCC1CCCCN1CCCNC(=O)c1cc2c(Cl)nc3ccccc3c2s1 (stereo not given) — higher, -3.62%
- CCOc1ccccc1NS(=O)(=O)c1cc2c3c(c1)C(C)C(=O)N3CCC2 (stereo not given) — higher, 6.52%
- CCOC(=O)c1cc(S(=O)(=O)NCCc2ccc(OC)c(OC)c2)cn1C — higher, 10.7%
- Cc1nc2ccc(C(=O)N/N=C/c3ccc(O)cc3)cc2[nH]1 — higher, 0.498%
- O=C(C[n+]1ccccc1)N/N=C/c1ccc(O)cc1 — higher, -8.31%
- C=CCNc1nc(N)c([N+](=O)[O-])c(NC2CCCCC2)n1 — higher, 1.29%
- NNC(=O)CNC(c1ccccc1)c1cc(Cl)ccc1NC(=O)c1ccccc1 (stereo not given) — higher, -0.937%
- C[C@@H](NC(=O)OC(C)(C)C)c1nnc(S(=O)(=O)Cc2ccccc2)o1 — higher, 1.2%
- O=C(CCc1ccccc1)Nc1ncc([N+](=O)[O-])s1 — higher, 0.572%
- O=C(Nc1ncc([N+](=O)[O-])s1)C1COc2ccccc2O1 (stereo not given) — lower, -20.8%
- Cc1ccc(/C=N/NC(=O)c2cc3ccccc3cc2O)o1 — higher, -2.32%
- N=c1oc2ccccc2cc1C(=O)NCc1ccccc1 — higher, -5.29%
- CC1CC(C)CN(CCOc2cccc3ccccc23)C1 (stereo not given) — higher, 0.618%
- Cc1cc(C)c(OCC(=O)N(Cc2cccs2)C2CCS(=O)(=O)C2)c(C)c1 (stereo not given) — higher, 0.0184%
- CCCn1c(C2CCCN2c2nc(-c3ccc(OC)cc3)cs2)nc2ccccc21 (stereo not given) — higher, -0.585%
- COc1ccc(-n2ncc3c2CC(C)(C)CC3NC(=O)CCc2c(C)noc2C)cc1 (stereo not given) — higher, -2.13%
- COC(=O)c1ccc2c(C(C)(C)O)c(C(C)(C)O)[nH]c2c1 — higher, -3.67%
- COc1ccc(OC)c(-n2c(=S)[nH]c3cc(C(=O)N4CCCCC4)ccc3c2=O)c1 — higher, -8.77%
- Cc1cc(-c2n[nH]c(=S)n2-c2ccc(C)c(C)c2)no1 — higher, -17.2%
- Cc1ccc(OCc2n[nH]c(=S)n2-c2ccc(C)cc2)cc1 — higher, 2.55%
- COc1ccc(-c2n[nH]c(C)c2-c2ccc(OC)c(OC)c2)c(O)c1 — higher, 2.24%
- Cc1cc(-c2n[nH]c(=S)n2/N=C/c2ccco2)n[nH]1 — higher, 6.46%
- COc1ccc(OCc2n[nH]c(=S)n2N)cc1 — higher, 1.04%
- COc1ccccc1-n1cn[nH]c1=S — higher, -11.1%
- O=C(CN1CCCCCC1)Nc1c(Cl)cc(Cl)cc1Cl — higher, -2.33%
- O=C(C1CCCN(S(=O)(=O)c2ccccc2)C1)N1CCN(c2ccc(F)cc2)CC1 (stereo not given) — higher, -5.11%
- O=C(CCS(=O)(=O)c1ccccc1)NC1CCCC1 — higher, -7.62%
- CC(C)(C)C1C/C(=C/c2ccco2)C(=O)/C(=C/c2ccco2)C1 (stereo not given) — higher, 2.93%
- COc1ccc(S(=O)(=O)NCCOc2ccccc2)cc1F — higher, 6.43%
- COc1ccc(CCN2CC(C(=O)NCCN3CCNC3=O)CCC2=O)cc1 (stereo not given) — higher, -1.55%
- CCn1c(SCC(=O)NC2CCCC2)nnc1-c1ccoc1C — higher, -1.22%
- COc1cccc(NC(=O)COc2cc(C)cc3oc(=O)cc(C)c23)c1 — higher, -1.3%
- COc1ccc(S(=O)(=O)NCCCCOc2ccc(Cl)cc2)cc1 — higher, -1.76%
- CCOc1ccc(C2NC(=S)NC3=C2CCc2ccccc23)cc1 (stereo not given) — higher, -18.4%
- CC(C)(C)c1ccc(Cn2nnc3c(=O)[nH]c(C4CCCN(C(=O)c5ccco5)C4)nc32)cc1 (stereo not given) — higher, 4.01%
- COc1ccc(C(=O)NC2CC(C)(C)NC(C)(C)C2)cc1OC — higher, 3.08%
- COCCc1nn2c(=O)cc(COC(=O)c3cc(OC)c(OC)c(OC)c3)nc2s1 — higher, 4.84%
- CC(=O)C1=C(O)C(=O)N(c2ccc(Br)cc2)C1c1ccc([N+](=O)[O-])cc1 (stereo not given) — higher, 4.85%
- CCCCc1nc2cc(C(=O)N3CCCCC3CCO)ccc2o1 (stereo not given) — higher, -5.27%
- COc1ccc(OCC(=O)Nc2ccc(NC(=O)c3ccco3)c(C)c2)cc1 — higher, 3.97%
- Cc1cc(NC(=O)c2ccc(F)cc2)ccc1NC(=O)c1ccco1 — higher, -5.75%

With `CCn1c(CSCc2c(Cl)cccc2Cl)n[nH]c1=S` the Potency was 15.8 µM (active).
With `Cc1nonc1C(=O)N/N=C/c1ccc(O)cc1` the Potency was 8.91 µM (active).
In the case of `CC(=O)Oc1ccccc1C(=O)Nc1ncc([N+](=O)[O-])s1`, the Potency is reported as 12.6 µM (active).
`N=c1oc2ccccc2cc1C(=O)N/N=C/c1ccccc1` was tested, and the Potency was 8.91 µM (active).
For `Cc1ccc(-n2c(-c3ccc(Cl)cc3)n[nH]c2=S)cc1`, the Potency was 14.1 µM (active).
For `COc1ccc(OC)c(-n2c(-c3ccn[nH]3)n[nH]c2=S)c1`, the Potency was 20 µM (active).
For `COc1ccc(-n2c(-c3ccc(OC)c(OC)c3)n[nH]c2=S)cc1`, the Potency was 20 µM (active).
In the case of `COc1ccccc1-n1c(-c2cc(-c3ccco3)[nH]n2)n[nH]c1=S`, the Potency is reported as 3.55 µM (active).

Compound `Cc1cc2c(c(=O)n1Cc1ccccc1)C1O[C@](CCCCN3C(=O)c4ccccc4C3=O)(Cc3ccccc31)O2` has an activity change, negative = inhibition of -8.6% [at 11.5 µM].
